This note sets out measurements from PubChem BioAssay (EPA / NIEHS).

Assay [1] addresses Retinoic acid receptor RXR-alpha (Homo sapiens) (UniProt P19793). The assay is described as follows: ATG_RXRa_TRANS: Attagene TRANS-FACTORIAL HepG2 Assay for human Retinoid X Receptor alpha (RXRa) (AID 2283012; active = hit-call score of the fitted dose curve at least 0.9, where 1 is the maximum). In a few lines: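 Chimeric NR-GAL4 trans-activation in HepG2, 24 h treatment; reporter transcripts quantified by fluorescence on capillary electrophoresis, analysed for upward change from DMSO.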

Assay [2] has as its target human Retinoid X Receptor beta (RXRb), RXRB (gene 6257) (UniProt P28702). Description: ATG_RXRb_TRANS: Attagene TRANS-FACTORIAL HepG2 Assay for human Retinoid X Receptor beta (RXRb) (AID 2283013; active = hit-call score of the fitted dose curve at least 0.9, where 1 is the maximum). In a few lines:
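After a 24 h incubation with test chemical, transfected HepG2 cells carrying NR-Gal4 fusions and GAL4-UAS reporter transcription units yield RNA whose reporter cDNA is FAM-labelled, HpaI-cut and sized by capillary electrophoresis; increases over DMSO are scored.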

Read-out in assay [3]: E-selectin (Homo sapiens) (UniProt P16581)
The assay is described as follows: BSK_3C_Eselectin: BioMAP Diversity Plus: 3C Assay for Eselectin Biomarker Activity (AID 2283015). To be noted: primary human endothelial cells (HUVEC); actives raise or lower the signal. An outline of the steps: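 ELISA read-out of E-selectin on endothelial monolayers after 24 h chemical treatment. Human umbilical vein primary cells served as the system, with DMSO defining baseline activity for bidirectional fitting.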

Read-out in assay [4]: Interleukin-1 alpha (IL1a), IL1A (gene 3552)
The assay is described as follows: BSK_BE3C_IL1a: BioMAP Diversity Plus: BE3C Assay for Interleukin-1 alpha (IL1a) Biomarker Activity (AID 2283016). To be noted: primary human bronchial epithelial cells; actives raise or lower the signal. An outline of the steps: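 Measured in human lung primary bronchial epithelial cells: IL-1a by ELISA at 24 h after dosing, with bidirectional fitting against DMSO.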

Read-out in assay [5]: Monocyte Chemoattractant Protein-1 (MCP1), CCL2 (gene 6347)
Description: BSK_3C_MCP1: BioMAP Diversity Plus: 3C Assay for Monocyte Chemoattractant Protein-1 (MCP1) Biomarker Activity (AID 2283017). To be noted: primary human endothelial cells (HUVEC); actives raise or lower the signal. In a few lines:
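ELISA read-out of MCP-1 from human umbilical vein endothelial cell cultures harvested 24 h post-dosing. Gain or loss of signal was fitted relative to DMSO.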

Read-out in assay [6]: Monocyte Chemoattractant Protein-1 (MCP1), CCL2 (gene 6347)
The assay is described as follows: BSK_4H_MCP1: BioMAP Diversity Plus: 4H Assay for Monocyte Chemoattractant Protein-1 (MCP1) Biomarker Activity (AID 2283018). To be noted: primary human endothelial cells (HUVEC); actives raise or lower the signal. In a few lines:
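Primary human umbilical vein endothelium is exposed to chemical for 24 h before MCP-1 is assayed by ELISA. Concentration-response fitted bidirectionally relative to DMSO.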

Read-out in assay [7]: Human Leukocyte Antigen - DR isotype (HLADR), HLA-DRA (gene 3122)
Description: BSK_3C_HLADR: BioMAP Diversity Plus: 3C Assay for Human Leukocyte Antigen - DR isotype (HLADR) Biomarker Activity (AID 2283019). The following applies: primary human endothelial cells (HUVEC); actives raise or lower the signal. In a few lines: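 ELISA readout of surface HLA-DR on human umbilical vein endothelium, taken 24 h after chemical treatment. Gain- and loss-of-signal were both fitted relative to DMSO.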

Read-out in assay [8]: Interleukin-8 (IL8), CXCL8 (gene 3576)
The assay is described as follows: BSK_3C_IL8: BioMAP Diversity Plus: 3C Assay for Interleukin-8 (IL8) Biomarker Activity (AID 2283020). The following applies: primary human endothelial cells (HUVEC); actives raise or lower the signal. An outline of the steps:
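Using DMSO-treated wells as the baseline, bidirectional curve fitting was applied to ELISA-measured IL-8 from human umbilical vein endothelial cultures sampled 24 h after compound addition.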

Read-out in assay [9]: Monokine induced gamma interferon (MIG), CXCL9 (gene 4283)
Description: BSK_3C_MIG: BioMAP Diversity Plus: 3C Assay for Monokine induced gamma interferon (MIG) Biomarker Activity (AID 2283021). The following applies: primary human endothelial cells (HUVEC); actives raise or lower the signal. An outline of the steps:
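ELISA-measured MIG in dosed HUVEC 3C cultures at 24 h, analysed by bidirectional fitting with DMSO defining baseline activity.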

Assay [10] is described as follows: BSK_3C_SRB: Viability Assessment in the BioMAP Diversity Plus: 3C Assay (AID 2283023).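 Also: fitted both ways against DMSO so a hit may be signal rise or drop.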 To be noted: primary human endothelial cells (HUVEC). An outline of the steps:
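Absorbance at 560 nm of sulforhodamine B-stained (0.1%) total protein served as a cytotoxicity readout in human umbilical vein endothelial cells, 24 h after chemical treatment. Signal was fitted bidirectionally relative to DMSO.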

Read-out in assay [11]: Matrix Metallopeptidase 1 (MMP1), MMP1 (gene 4312)
The assay is described as follows: BSK_BE3C_MMP1: BioMAP Diversity Plus: BE3C Assay for Matrix Metallopeptidase 1 (MMP1) Biomarker Activity (AID 2283024). The following applies: primary human bronchial epithelial cells; actives raise or lower the signal. An outline of the steps: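 In this multiplexed primary-cell system, human bronchial epithelium received chemicals for 24 h before an ELISA for MMP1. Values reflect bidirectional fits normalised to the DMSO baseline.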

The nature of assay [12]: BSK_3C_Vis: BioMAP Diversity Plus: 3C Assay for Morphology Visualization (AID 2283025).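 Also: light microscopy image of cell morphology used as background control; fitted both ways so gain or loss versus DMSO counts.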 To be noted: primary human endothelial cells (HUVEC). In a few lines: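 Light-microscopy morphology readout, 24 h exposure, human primary umbilical vein endothelium; analysed relative to DMSO with bidirectional fitting.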
Read-out in assay [13]: Pselectin, SELP (gene 6403)
The assay is described as follows: BSK_4H_Pselectin: BioMAP Diversity Plus: 4H Assay for Pselectin Biomarker Activity (AID 2283026). To be noted: primary human endothelial cells (HUVEC); actives raise or lower the signal. An outline of the steps:
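Bidirectional fits against DMSO gave the endpoint. Cells: primary human umbilical vein endothelium, chemical-treated for 24 h before ELISA detection of P-selectin.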

Assay [14] in a line: BSK_4H_SRB: Viability Assessment in the BioMAP Diversity Plus: 4H Assay (AID 2283027).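 Also: cells exposed to compound for 24 h before staining; curves fitted both ways versus DMSO so AC50 may be loss or gain.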 To be noted: primary human endothelial cells (HUVEC). In a few lines: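 Cytotoxicity read-out in primary human endothelial cells: after 24 h compound exposure, cells were TCA-fixed (10%), stained with 0.1% SRB and absorbance taken at 560 nm. Values fitted in both directions relative to DMSO.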

Assay [15] in a line: BSK_BE3C_SRB: Viability Assessment in the BioMAP Diversity Plus: BE3C Assay (AID 2283028). To be noted: primary human bronchial epithelial cells. An outline of the steps: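 Cells (human bronchial epithelial, primary) are treated with chemicals, and after 24 h the parallel cultures are fixed in 10% TCA. These are then stained with 0.1% SRB and read at 560 nm. Gain or loss of signal is fitted relative to DMSO.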

Read-out in assay [16]: Thrombomodulin, THBD (gene 7056)
The assay is described as follows: BSK_3C_Thrombomodulin: BioMAP Diversity Plus: 3C Assay for Thrombomodulin Biomarker Activity (AID 2283029). The following applies: primary human endothelial cells (HUVEC); actives raise or lower the signal. In a few lines: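 In a multiplexed primary-cell system, human umbilical vein endothelium received chemical and was assayed 24 h later for thrombomodulin by ELISA. Parallel cultures were SRB-stained (0.1% SRB after 10% TCA fixation, read at 560 nm) to flag cytotoxicity.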

Read-out in assay [17]: Urokinase-type plasminogen activator receptor (uPAR), PLAUR (gene 5329)
The assay is described as follows: BSK_4H_uPAR: BioMAP Diversity Plus: 4H Assay for Urokinase-type plasminogen activator receptor (uPAR) Biomarker Activity (AID 2283030). To be noted: primary human endothelial cells (HUVEC); actives raise or lower the signal. In a few lines: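 Cell-surface uPAR ELISA signal, measured 24 h after dosing human umbilical vein endothelial cells, was analyzed with bidirectional fitting relative to DMSO. Parallel SRB staining of total protein tracked overt cytotoxicity.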

Read-out in assay [18]: Vascular endothelial growth factor receptor 2 (Homo sapiens) (UniProt P35968)
The assay is described as follows: BSK_4H_VEGFRII: BioMAP Diversity Plus: 4H Assay for Vascular endothelial growth factor receptor 2 (VEGFR2) Biomarker Activity (AID 2283031).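 As to AC50: cell-surface VEGFR2 protein level quantified by ELISA.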 To be noted: primary human endothelial cells (HUVEC); actives raise or lower the signal. In a few lines: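 ELISA read-out of VEGFRII in primary human umbilical vein endothelium, taken 24 h after chemical treatment. Responses are expressed relative to DMSO, with bidirectional fitting.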

Assay [19] addresses human Thyroid Receptor alpha (THRa1), THRA (gene 7067) (UniProt P10827). The assay is described as follows: ATG_THRa1_TRANS: Attagene TRANS-FACTORIAL HepG2 Assay for human Thyroid Receptor alpha (THRa1) (AID 2283014; active = hit-call score of the fitted dose curve at least 0.9, where 1 is the maximum). An outline of the steps: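 Reporter transcript induction, read by capillary electrophoresis of 6-FAM-labelled RT-PCR products, reflects activity of a transfected THRa1-Gal4 fusion in HepG2 liver cells. Cells were dosed for 24 h; activity was fitted in the positive direction against DMSO.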

Assay [20] concerns the target human Vitamin D Receptor (VDR), VDR (gene 7421) (UniProt P11473). Description: ATG_VDR_TRANS: Attagene TRANS-FACTORIAL HepG2 Assay for human Vitamin D Receptor (VDR) (AID 2283022; active = hit-call score of the fitted dose curve at least 0.9, where 1 is the maximum). An outline of the steps: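 Steps: transfect HepG2 with GAL4-UAS-driven reporter constructs; dose compounds 24 h; isolate RNA, reverse-transcribe, PCR-amplify with 6-FAM-labelled primer extension and HpaI digestion; quantify fragments by capillary electrophoresis relative to DMSO.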

Results filed as inconclusive are left out. Active and inactive are the calls of the source. The calls were made as follows, unless noted: active = hit-call score of the fitted dose curve at least 0.9, where 1 is the maximum; inactive = score below 0.9.

Sequence of human Vitamin D Receptor (VDR), VDR (gene 7421) (P11473 whole entry, looked up, the tested form may be a part): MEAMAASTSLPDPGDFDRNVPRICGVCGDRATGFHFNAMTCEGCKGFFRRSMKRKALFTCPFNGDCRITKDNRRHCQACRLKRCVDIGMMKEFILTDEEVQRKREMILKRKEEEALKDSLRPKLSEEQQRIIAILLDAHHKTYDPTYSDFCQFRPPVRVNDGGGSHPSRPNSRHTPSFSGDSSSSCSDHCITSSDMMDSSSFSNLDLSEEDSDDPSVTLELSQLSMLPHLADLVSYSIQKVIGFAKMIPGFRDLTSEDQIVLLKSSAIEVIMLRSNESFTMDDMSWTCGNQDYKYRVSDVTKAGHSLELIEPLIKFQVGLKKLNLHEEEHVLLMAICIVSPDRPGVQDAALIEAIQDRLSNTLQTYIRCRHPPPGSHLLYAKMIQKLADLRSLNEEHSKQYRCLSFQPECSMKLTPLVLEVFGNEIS
Sequence of human Thyroid Receptor alpha (THRa1), THRA (gene 7067) (P10827 whole entry, looked up, the tested form may be a part): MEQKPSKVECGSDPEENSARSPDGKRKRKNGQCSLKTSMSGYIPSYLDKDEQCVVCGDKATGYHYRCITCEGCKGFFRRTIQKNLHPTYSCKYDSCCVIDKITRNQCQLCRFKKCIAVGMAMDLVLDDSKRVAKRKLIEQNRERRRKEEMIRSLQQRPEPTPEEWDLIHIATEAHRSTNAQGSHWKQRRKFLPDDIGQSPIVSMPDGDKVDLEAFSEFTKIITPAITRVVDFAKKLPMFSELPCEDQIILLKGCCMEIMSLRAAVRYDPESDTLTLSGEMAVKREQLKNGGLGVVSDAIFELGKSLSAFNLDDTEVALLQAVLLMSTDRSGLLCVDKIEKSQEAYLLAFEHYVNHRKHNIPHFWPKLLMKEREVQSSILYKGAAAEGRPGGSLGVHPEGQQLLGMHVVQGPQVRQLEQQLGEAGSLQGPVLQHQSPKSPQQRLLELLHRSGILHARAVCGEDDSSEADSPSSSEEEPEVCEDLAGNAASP
Sequence of Retinoic acid receptor RXR-alpha (Homo sapiens) (P19793 whole entry, looked up, the tested form may be a part): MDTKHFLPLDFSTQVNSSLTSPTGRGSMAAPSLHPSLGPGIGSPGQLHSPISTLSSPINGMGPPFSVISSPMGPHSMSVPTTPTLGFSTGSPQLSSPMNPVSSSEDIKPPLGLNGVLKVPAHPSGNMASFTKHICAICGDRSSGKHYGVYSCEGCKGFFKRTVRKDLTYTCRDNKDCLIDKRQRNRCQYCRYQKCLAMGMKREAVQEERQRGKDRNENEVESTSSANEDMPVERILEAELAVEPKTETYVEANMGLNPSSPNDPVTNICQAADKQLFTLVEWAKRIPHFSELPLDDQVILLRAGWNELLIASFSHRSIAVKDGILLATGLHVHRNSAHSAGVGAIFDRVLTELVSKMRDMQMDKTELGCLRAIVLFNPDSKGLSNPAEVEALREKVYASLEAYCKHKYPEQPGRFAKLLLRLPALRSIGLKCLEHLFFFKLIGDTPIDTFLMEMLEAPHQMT
Sequence of E-selectin (Homo sapiens) (P16581 whole entry, looked up): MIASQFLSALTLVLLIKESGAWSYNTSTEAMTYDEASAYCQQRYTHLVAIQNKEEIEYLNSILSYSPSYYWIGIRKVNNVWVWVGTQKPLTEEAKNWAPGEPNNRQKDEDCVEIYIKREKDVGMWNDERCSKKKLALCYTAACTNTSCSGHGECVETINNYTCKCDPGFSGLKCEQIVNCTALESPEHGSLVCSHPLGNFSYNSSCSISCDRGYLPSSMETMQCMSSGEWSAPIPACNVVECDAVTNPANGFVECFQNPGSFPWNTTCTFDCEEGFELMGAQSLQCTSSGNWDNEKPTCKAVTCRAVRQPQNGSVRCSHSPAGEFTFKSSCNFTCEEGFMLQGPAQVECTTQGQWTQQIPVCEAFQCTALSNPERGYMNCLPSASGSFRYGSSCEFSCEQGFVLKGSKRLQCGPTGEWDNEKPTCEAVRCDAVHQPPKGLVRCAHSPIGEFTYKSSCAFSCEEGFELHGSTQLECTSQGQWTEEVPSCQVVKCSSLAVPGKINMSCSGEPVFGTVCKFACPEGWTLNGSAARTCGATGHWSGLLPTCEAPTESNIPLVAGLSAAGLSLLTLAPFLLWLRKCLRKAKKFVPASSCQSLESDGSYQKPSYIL
Sequence of human Retinoid X Receptor beta (RXRb), RXRB (gene 6257) (P28702 whole entry, looked up, the tested form may be a part): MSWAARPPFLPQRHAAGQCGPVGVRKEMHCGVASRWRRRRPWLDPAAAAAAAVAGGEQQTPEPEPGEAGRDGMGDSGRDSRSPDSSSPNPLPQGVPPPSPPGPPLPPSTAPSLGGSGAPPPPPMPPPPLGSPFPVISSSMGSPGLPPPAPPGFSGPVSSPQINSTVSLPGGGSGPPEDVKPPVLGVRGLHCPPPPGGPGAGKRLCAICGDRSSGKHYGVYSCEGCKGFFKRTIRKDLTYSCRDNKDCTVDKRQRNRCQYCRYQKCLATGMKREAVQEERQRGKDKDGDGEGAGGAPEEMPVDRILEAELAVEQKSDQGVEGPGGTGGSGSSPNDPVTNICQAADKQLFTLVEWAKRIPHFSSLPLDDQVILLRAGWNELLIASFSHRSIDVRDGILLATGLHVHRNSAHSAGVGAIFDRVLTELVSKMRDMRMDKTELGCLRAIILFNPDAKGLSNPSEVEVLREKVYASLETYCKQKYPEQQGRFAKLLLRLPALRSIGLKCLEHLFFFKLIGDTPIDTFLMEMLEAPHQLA

For orientation: AC50 means the midpoint of the concentration-response curve, whichever way the signal moves. Regarding `CCCCCC(C=O)=Cc1ccccc1`, the molecule was called inactive in [1], in assay [4], in assay [9], in [15] and in assay [16]. Besides, the AC50 in assay [2] is 73.8 µM (active); in assay [3], 35.2 µM (active); in assay [5], 31.5 µM (active); in assay [6], 27.8 µM (active); in [7], 36.6 µM (active); in [8] it was 28.8 µM (active). Also, the AC50 in assay [10] was 33.1 µM (active); in assay [11], 0.096 µM (active); in [12], 37.8 µM (active); in assay [13], 32.7 µM (active); in assay [14], 34.1 µM (active); in [17], 36.5 µM (active). Further, the AC50 in assay [18] is 31.3 µM (active).

With `CCCCCCC(C)Nc1ccc(Nc2ccccc2)cc1` (centres undefined), the results for the AC50 in assay [1], in [2] and in assay [19] were 34.4 µM (active), 30.2 µM (active) and 27.1 µM (active), respectively. Besides, the call in [20] was inactive.

On to `OCC#CCO`, for which the molecule was called inactive in [1] and in assay [20].

As to `COc1ccc(CCN2CCC(Nc3nc4ccccc4n3Cc3ccc(F)cc3)CC2)cc1`, the molecule was classed as inactive in [1], in assay [19], in assay [4], in assay [9], in [20] and in assay [11]. Also, the outcome in assay [13], in assay [15], in assay [16] and in assay [18] was inactive. Besides, the concentration at half-maximal activity (AC50) in [3] was 5 µM (active); in assay [5] it was 3.54 µM (active); in assay [6], 0.992 µM (active); in assay [7] it was 6.77 µM (active); in assay [8], 2.66 µM (active); in assay [10] it was 2.41 µM (active). The AC50 is 0.743 µM (active) in assay [12], 2.49 µM (active) in [14] and 0.992 µM (active) in [17].

Regarding `CCC1(C)NC(=O)NC1=O` (centres undefined), the outcome in [1] and in assay [20] was inactive.

`CCCCSCCCC`: the molecule was called inactive in assay [1] and in assay [19].

`CCCCCCCCCCCCCCN(CCO)CCO`: the result in assay [1], in assay [19] and in [20] was inactive.

`CCc1ncc(C)[nH]1`: the molecule was called inactive in [1] and in assay [19].

With `CCOC(=O)CC(C)O` (centres undefined), the call in assay [1], in assay [19] and in assay [20] was inactive.

In the case of `CC1CC(O)CC(C)(C)C1` (centres undefined), the molecule was classed as inactive in assay [1] and in assay [19].

Consider `COC(=O)c1ccc(C)cc1C1=NC(C)(C(C)C)C(=O)N1` (centres undefined) (tested in a mixture with another compound), for which the call in assay [1] and in assay [20] was inactive.
